The source of these data is PubChem BioAssay.

Calls of active or inactive are those of the source.

Assay [1] has as its system Plasmodium falciparum Sir2 (PF13_0152, Sir2A). Kind of assay: Plasmodium falciparum Sir2A binding compounds – biochemical, small-molecule microarray, 635 nm fluorescence, primary screen (AID 1098).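 Further: score merges spot fluorescence intensity with its signal-to-noise ratio.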 The note with it: fluorescence 635 nm, higher = more signal.
A short description of assay [2]: probe aDKK1 binding to arrayed compounds – biochemical, biotinylated probe, 635/667 nm fluorescence, primary screen (AID 1099).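 Further: score merges 667nm spot fluorescence with signal to noise across triplicate slides; reference of the scale not given here.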 The note with it: small-molecule microarray, higher = more signal.
Assay [3] is described as follows: probe aCHRDL2 binding to arrayed compounds – biochemical, biotinylated probe, 635/667 nm fluorescence, primary screen (AID 1100). The note with it: small-molecule microarray, higher = more signal.
The nature of assay [4]: change in splice reporter luminescence, either direction, cell-based, HEK293, spliceosome inhibition project, primary screen (AID 1101).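 Further: HEK293 cells carrying a splicing-competent luciferase reporter gene; test concentration not given here.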 To be noted: HEK293 splicing luciferase reporter, 24 h, higher = more signal, called active from +8 up or from −8 down. For orientation: Reporter assays use an easily measured gene product as a stand-in for the process of interest.
For assay [5], the target named is Fibroblast growth factor 10 (Homo sapiens) (UniProt O15520). In words: compounds binding fibroblast growth factor 10 – biochemical, small-molecule microarray, 635 nm fluorescence, primary screen (AID 1102). To be noted: FGF10 binding, fluorescence 635 nm, higher = more signal.
The test system of assay [6] is glycogen synthase kinase-3 (GSK3A per assay name; protocol says GSK3B). In words: compounds binding glycogen synthase kinase-3 – biochemical, small-molecule microarray, 635 nm fluorescence, GSK3A, primary screen (AID 1103). Further: the record names both GSK3A and GSK3B. To be noted: fluorescence 635 nm, higher = more signal.
Assay [7] addresses Epidermal growth factor receptor (Homo sapiens) (UniProt P00533). In words: compounds binding epidermal growth factor receptor – biochemical, small-molecule microarray, 635 nm fluorescence, primary screen (AID 1104).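 Further: score merges 667 nm emission intensity with spot signal to noise over triplicate slides.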 To be noted: EGFR binding, higher = more signal.
Assay [8] deals with Follistatin-related protein 3 (Homo sapiens) (UniProt O95633). In words: compounds binding follistatin-related protein 3 – biochemical, small-molecule microarray, 635 nm fluorescence, primary screen (AID 1105).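 Further: score merges emission near 667 nm and signal to noise per printed spot across three slides.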 To be noted: FSTL3 binding, higher = more signal.
Assay [9] deals with Dickkopf-related protein 1 (Homo sapiens) (UniProt O94907). In words: small molecules binding DKK1 protein – biochemical, small-molecule microarray, 635 nm fluorescence scan, primary screen (AID 1106).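 Further: score merges emission near 667 nm with signal to noise over three replicate slides.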 The note with it: higher = more signal.
The test system of assay [10] is Inhibin beta A chain (activin A). In words: small molecules binding activin A – biochemical, small-molecule microarray, 635 nm fluorescence scan, primary screen (AID 1107).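 Further: mouse activin A protein probed at 4.33 µg/mL on printed slides; score merges bound-protein fluorescence near 667 nm with spot signal-to-noise.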 To be noted: INHBA, higher = more signal.

Sequence of Epidermal growth factor receptor (Homo sapiens) (P00533 whole entry, looked up): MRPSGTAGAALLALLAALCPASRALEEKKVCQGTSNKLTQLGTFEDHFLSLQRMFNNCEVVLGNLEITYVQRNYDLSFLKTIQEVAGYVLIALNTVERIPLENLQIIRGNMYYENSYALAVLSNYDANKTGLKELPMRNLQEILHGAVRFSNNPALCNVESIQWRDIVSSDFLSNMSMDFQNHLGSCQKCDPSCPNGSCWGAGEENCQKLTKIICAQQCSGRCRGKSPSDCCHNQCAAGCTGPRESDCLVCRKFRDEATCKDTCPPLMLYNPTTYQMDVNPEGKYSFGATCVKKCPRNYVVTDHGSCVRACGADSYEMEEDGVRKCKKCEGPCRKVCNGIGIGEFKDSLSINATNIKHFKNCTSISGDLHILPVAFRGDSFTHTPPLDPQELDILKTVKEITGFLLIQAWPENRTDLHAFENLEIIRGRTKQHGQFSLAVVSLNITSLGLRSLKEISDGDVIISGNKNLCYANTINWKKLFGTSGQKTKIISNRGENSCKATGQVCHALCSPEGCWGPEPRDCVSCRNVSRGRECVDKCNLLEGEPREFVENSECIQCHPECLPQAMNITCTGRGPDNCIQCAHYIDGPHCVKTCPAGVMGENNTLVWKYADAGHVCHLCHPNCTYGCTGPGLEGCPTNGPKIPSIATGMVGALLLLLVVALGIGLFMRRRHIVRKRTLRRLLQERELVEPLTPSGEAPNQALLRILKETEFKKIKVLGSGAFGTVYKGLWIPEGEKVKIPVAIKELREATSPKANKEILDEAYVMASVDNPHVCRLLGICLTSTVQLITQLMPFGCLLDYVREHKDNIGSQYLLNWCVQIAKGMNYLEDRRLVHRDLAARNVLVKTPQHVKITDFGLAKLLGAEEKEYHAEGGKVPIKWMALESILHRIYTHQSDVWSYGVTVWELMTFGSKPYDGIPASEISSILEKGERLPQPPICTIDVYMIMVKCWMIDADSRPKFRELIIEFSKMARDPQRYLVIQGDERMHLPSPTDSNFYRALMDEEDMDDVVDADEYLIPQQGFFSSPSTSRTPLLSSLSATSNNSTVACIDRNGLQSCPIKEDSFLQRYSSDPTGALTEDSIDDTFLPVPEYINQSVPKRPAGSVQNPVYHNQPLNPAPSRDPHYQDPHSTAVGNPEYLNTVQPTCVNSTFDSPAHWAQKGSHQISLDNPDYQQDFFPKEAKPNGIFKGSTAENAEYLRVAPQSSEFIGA
Sequence of Follistatin-related protein 3 (Homo sapiens) (O95633 whole entry, looked up): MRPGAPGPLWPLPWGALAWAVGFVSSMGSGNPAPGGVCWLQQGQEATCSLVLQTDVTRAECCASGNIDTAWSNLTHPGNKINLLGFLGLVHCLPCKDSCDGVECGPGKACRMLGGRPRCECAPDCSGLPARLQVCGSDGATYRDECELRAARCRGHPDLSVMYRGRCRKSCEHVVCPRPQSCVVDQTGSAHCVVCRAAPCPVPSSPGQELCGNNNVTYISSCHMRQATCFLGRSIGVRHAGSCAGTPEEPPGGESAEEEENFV
Sequence of Fibroblast growth factor 10 (Homo sapiens) (O15520 whole entry, looked up): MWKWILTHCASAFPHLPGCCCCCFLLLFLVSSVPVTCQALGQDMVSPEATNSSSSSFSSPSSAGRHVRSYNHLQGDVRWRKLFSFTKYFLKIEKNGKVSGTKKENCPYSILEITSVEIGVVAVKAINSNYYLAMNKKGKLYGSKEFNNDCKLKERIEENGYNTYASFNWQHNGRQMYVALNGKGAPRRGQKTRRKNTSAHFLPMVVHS
Sequence of Dickkopf-related protein 1 (Homo sapiens) (O94907 whole entry, looked up): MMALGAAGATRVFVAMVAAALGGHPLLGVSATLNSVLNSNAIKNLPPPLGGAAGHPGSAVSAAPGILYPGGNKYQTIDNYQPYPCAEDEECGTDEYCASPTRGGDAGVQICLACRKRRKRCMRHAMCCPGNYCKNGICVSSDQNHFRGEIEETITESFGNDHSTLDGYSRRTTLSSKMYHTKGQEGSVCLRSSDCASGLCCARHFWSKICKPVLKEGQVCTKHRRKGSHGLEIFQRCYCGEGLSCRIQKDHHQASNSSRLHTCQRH

As to `COc1ccc(C(=O)Nc2ccc(CN3C(=O)[C@@]4(O[C@@H](CCO)[C@H]([Si](C)(C)c5ccc(OC)cc5)[C@H]4C)c4ccccc43)cc2)cc1`, the composite z-score was 1.32 in assay [1]; 0.381 in assay [2]; 0.47 in assay [3]; 0.793 in [5]; 1.1 in assay [6]; 0.65 in [7]. Besides, the composite z-score turned out to be 1.45 in assay [8], 1.04 in [9] and 1.39 in assay [10]. For the same molecule, the z-score in assay [4] is -3.19 (inactive).

For the molecule `O=C1C2C=CC(C(O)C(c3ccccc3)c3ccccc3)N(n3cnnc3)C2C(=O)N1Cc1ccccc1` (stereo not given), the composite z-score is 0.55 in [1]; -0.0184 in assay [2]; 0.571 in [3]; 1.25 in [5]; 1.07 in [6]; -1.18 in [7]. Further, the composite z-score in [8] came out at 0.439; in assay [9], 1.24; in assay [10] it was 0.581. Moreover, the z-score in assay [4] was 0.00252 (inactive).

Regarding `O=C1NC(=O)C2C1C=CC(C(O)Cc1ccccc1)N2Nc1ccc(Cl)cc1Cl` (stereo not given), the composite z-score in assay [1] is 1.2; in assay [2] it was 0.931; in assay [3] it was 1.09; in assay [5], 0.175; in assay [6] it was -0.0984; in assay [7] it was -0.854. For the same molecule, the results for the composite z-score in assay [8], in [9] and in assay [10] were 0.236, -1.18 and 1.07, respectively. In [4], the z-score is 1.8 (inactive).

`CCCCCC1=C2CNC(CCC)(C(=O)OC)C=C2C(C)C1=O` (stereo not given): the composite z-score was 0.0288 in assay [1]; 0.719 in assay [2]; 0.952 in assay [3]; 0.439 in assay [5]; -0.111 in assay [6]; -0.576 in [7]. In addition, the composite z-score was -0.435 in [8], -0.793 in assay [9] and 1.14 in assay [10]. Also, in assay [4], the z-score is 2.6 (inactive).

Take `C=CC[C@]12N=C(c3ccc(OCCCO)cc3)O[C@H]1c1ccccc1N(Cc1ccccc1)C2=O`: the composite z-score in [1] was 1.28; in [2], 1.21; in assay [3], 1.37; in [5] it was 0.706; in assay [6], 0.524; in assay [7], 0.112. Besides, the composite z-score turned out to be 0.836 in assay [8], 0.378 in assay [9] and 0.897 in [10]. In addition, the z-score in assay [4] was -0.415 (inactive).

In the case of `O=C1NC(=O)C2C1C=CC(C(O)c1cccc3ccccc13)N2Nc1ccccn1` (stereo not given), the composite z-score in assay [1] was determined as 0.621; in assay [2], 0.103; in assay [3] it was 0.15; in [5], 0.522; in assay [6] it was 0.233; in assay [7], 0.688. In addition, the composite z-score in assay [8] is 0.857; in assay [9] it was 0.31; in [10] it was 0.924. In assay [4], the z-score is 1.03 (inactive).

For the molecule `O=C1OCCC/C=C\[C@H]2OC34C=CCN(Cn5nnc6ccccc65)C(=O)[C@H]3N(CCO)C(=O)[C@@H]4C12` (stereo not given in full), the composite z-score in assay [1] is 1.31; in [2] it was -0.316; in assay [3], 0.292; in [5] it was -0.468; in assay [6] it was -0.963; in assay [7], -0.898. The composite z-score in assay [8] was -1.41; in assay [9] it was -1.14; in [10] it was -0.171. In addition, in assay [4], the z-score is -1.48 (inactive).

In the case of `CCCN1C(=O)[C@]2(CCS(=O)(=O)c3ccccc3)N=C(c3ccc(OCCCO)cc3)O[C@@H]2c2ccccc21`, the composite z-score in assay [1] was determined as 1.19; in assay [2], 0.0947; in [3], 0.766; in assay [5], 0.533; in [6] it was 1.32; in assay [7], 0.0338. For the same molecule, the composite z-score in assay [8] is 1.05; in [9] it was 0.125; in assay [10], 0.916. In assay [4], the z-score was -0.707 (inactive).

Turning to `C=C(CCCC)C(=O)CC[C@H](OC(=O)c1cccnc1)c1ccccc1OCCO`, the composite z-score in [1] is 0.619; in assay [2], -0.322; in [3] it was 0.154; in assay [5], 0.704; in assay [6], -1.05; in [7] it was -0.0934. For the same molecule, the composite z-score in [8] worked out at 0.12; in [9], 0.137; in assay [10], 1.1. Moreover, the z-score in [4] is -0.637 (inactive).

On to `COc1cc(CO)cc(I)c1O[C@H]1C=C(C(=O)NCCO)C[C@@H](N(CCN2CCOCC2)C(=O)C2CCOC2)[C@@H]1O` (stereo not given in full), for which the composite z-score is 0.505 in assay [1]; -0.424 in assay [2]; -0.544 in assay [3]; 1.29 in assay [5]; 0.437 in assay [6]; -0.0432 in [7]. Moreover, the results for the composite z-score in assay [8], in assay [9] and in assay [10] were 0.742, 0.507 and -0.584, respectively. Also, the z-score in assay [4] is -0.145 (inactive).

Turning to `COC(=O)[C@@]1(Cc2ccc(OC)cc2)[C@H]2c3cc(C(=O)N4CCCC4)n(Cc4ccccc4)c3C[C@H]2CN1C(=O)c1ccccc1`, the composite z-score turned out to be 0.93 in assay [1]; 2.64 in assay [2]; 1.31 in [3]; 1.31 in assay [5]; 0.472 in [6]; 0.801 in assay [7]. For the same molecule, the composite z-score in assay [8] is 0.413; in assay [9] it was -0.505; in [10] it was 0.651. For the same molecule, the z-score in assay [4] is -1.16 (inactive).

On to `COC(=O)[C@@]1(Cc2ccc(OC)cc2)[C@H]2c3cc(C(=O)N4CCCC4)n(Cc4ccsc4Br)c3C[C@H]2CN1C(=O)c1ccccc1`, for which the composite z-score in [1] was 0.824; in assay [2], 0.597; in assay [3], 1.08; in assay [5] it was -0.125; in assay [6] it was 0.386; in [7] it was -0.248. Besides, the composite z-score in assay [8] was -0.246; in assay [9], -0.752; in assay [10] it was 0.741. Moreover, the z-score in [4] was 2.42 (inactive).

Turning to `C=C(COC)/C(=C/C[C@@H](OC(C)=O)c1ccc(CO)o1)c1cnc2ccccc2c1`, the composite z-score is 0.974 in assay [1]; 0.201 in assay [2]; -0.189 in [3]; 1.46 in assay [5]; 1.32 in assay [6]; 1.57 in assay [7]. Also, the composite z-score in assay [8] came to 1.5; in assay [9] it was 1.13; in assay [10], 1.74. Also, the z-score in assay [4] was -0.683 (inactive).

Regarding `CCCCC(O)C1C=CC2C(=O)N(c3ccccc3)C(=O)C2N1Nc1ccccc1F` (stereo not given), the composite z-score in assay [1] was 1.24; in assay [2], 1.4; in assay [3], 1.17; in [5], 0.857; in assay [6] it was 0.827; in assay [7], -0.374. For the same molecule, the values for the composite z-score in assay [8], in [9] and in assay [10] were 0.443, -0.683 and 0.834, respectively. In addition, in assay [4], the z-score is 0.826 (inactive).
